PubChem BioAssay (NCATS)
Inconclusive results are not listed. Entries that show only a call come without a potency. Activity calls are given as the source filed them. The call rests on the fitted dose curve; in most records, active means well fitted cell-killing curve with a large enough effect; inconclusive means small, poorly fitted or top-dose-only effect, or effect the other way; inactive means no such curve, though single readings can be large or run the other way.
Potency means the concentration at half of the fitted maximal effect.

Assay: Quantitative High-Throughput drug screen in 47 multiple myeloma cell lines against the NCATS MIPE library collection: ARD_JJKsccE7 cell viability assay (AID 1918929)
Conditions: ARD myeloma cell line viability, CellTiter-Glo, 48 h; series mostly up to 45.8 µM
Source text: PI: Beverly A. Mock Ph.D.
Laboratory of Cancer Biology and Genetics,
Center for Cancer Research, National Cancer Institute,
National Institute of Health, Bethesda, Maryland
Drug resistance and disease progression are common in multiple myeloma (MM) patients, underscoring the need for new therapeutic combinations. […] We hypothesized that effective combinations would reduce MYC expression and enhance p16 activity. […] These preclinical data identify potentially useful drug combinations for evaluation in drug-resistant MM and reveal potential mechanisms of combined drug sensitivity.
Described herein is the primary MIPE qHTS used to cherrypick compounds. Validated compounds were then further tested for potential synergistic activiy.
[1] Peat TJ, Gaikwad SM, Dubois W, Gyabaah-Kessie N, Zhang S, Gorjifard S, Phyo Z, Andres M, Hughitt VK, Simpson RM, Miller MA, Girvin AT, Taylor A, Williams D, D'Antonio N, Zhang Y, Rajagopalan A, Flietner E, Wilson K, Zhang X, Shinn P, Klumpp-Thomas C, McKnight C, Itkin Z, Chen L, Kazandijian D, Zhang J, Michalowski AM, Simmons JK, Keats J, Thomas CJ, Mock BA. Drug combinations identified by high-throughput screening promote cell cycle transition and upregulate Smad pathways in myeloma. Cancer Lett. 2023 Aug 1;568:216284. doi: 10.1016/j.canlet.2023.216284. Epub 2023 Jun 24. PMID: 37356470; PMCID: PMC10408729.
SEQUENCE No. (e.g., 1, 2, 3, etc.); […] (e.g., Cells, Incubation, Reagent, etc.); VALUE and DESCRIPTION.
1; Cells; 5 uL; white, solid bottom 1536-well Greiner assay plate.
2; Compounds; 23 nL; Kalypsis pin tool (Wako USA) equipped with a 1536-well pin head to transfer to the assay plates.
3; Incubation; 48 hours; 37C incubation.
4; Reagent;5uL; CellTiter Glo (Promega).
5; Detector; 425V; Luminescence; Viewlux PerkinElmer.
NOTES (numbers refer to Sequence numbers above)
1. The cell-based screening methods employed in this study were like those previously published. Briefly, the corresponding myeloma cell lines were screened in 1,536-well plates with 500 cells, 5-uL per well for inhibition of cell viability (assessed by measuring ATP levels with CellTiterGlo).
2. NCATS MIPE 4.0 library of approved and investigational drugs were added using the Kalypsis pin tool. Wells treated with DMSO only for 100% viability and media only wells for 0% viability were used as controls.
3. The assay plates were covered and incubated for 48 hours in a 37C, 5% CO2 incubator with controlled humidity.
4. After 48 hours, CellTilter-GloTM luminescent substrate mix (Promega) reagent was added to the assay plate and plates we incubated for 5 min at room temperature.
5. Signal was measured as median relative luminescence units on a ViewLux (PerkinElmer) multiplate reader.
[1] Heske CM, Davis MI, Baumgart JT, Wilson K, Gormally MV, Chen L, Zhang X, Ceribelli M, Duveau DY, Guha R, Ferrer M, Arnaldez FI, Ji J, Tran HL, Zhang Y, Mendoza A, Helman LJ, Thomas CJ. Matrix Screen Identifies Synergistic Combination of PARP Inhibitors and Nicotinamide Phosphoribosyltransferase (NAMPT) Inhibitors in Ewing Sarcoma. Clin Cancer Res. 2017 Dec 1;23(23):7301-7311. doi: 10.1158/1078-0432.CCR-17-1121. Epub 2017 Sep 12. PMID: 28899971; PMCID: PMC6636827.
In the case of `Nc1nc2ccc(OC(F)(F)F)cc2s1`, the Potency is reported as 16.6 µM (active).
With `NC(=O)c1ccc(I)c([N+](=O)[O-])c1` the Potency was “inactive”.
With `CC(C)(Sc1ccc(CCN(CCCCC2CCCCC2)C(=O)NC2CCCCC2)cc1)C(=O)O` the Potency was “inactive”.
In the case of `COc1c(Cl)cc2c([nH]c3cnccc32)c1NC(=O)c1cccnc1C`, the Potency is reported as 3.32 µM (active).
For `O=C(O)[C@@H](c1ccc(OCc2ccc3ccccc3n2)cc1)C1CCCC1`, the Potency was “inactive”.
For `CC1(C)CNc2cc(NC(=O)c3cccnc3NCc3ccncc3)ccc21`, the Potency was “inactive”.
In the case of `CCN(c1ccccc1)c1cc(NC)[n+](C)c(C)n1`, the Potency is reported as 13.2 µM (active).
In the case of `Cc1c(CCOc2ccc(C(=O)O)cc2)c2cc(Cl)ccc2n1C(c1ccccc1)c1ccccc1`, the Potency is reported as “inactive”.
For `CCCC(CCC)C(=O)O`, the Potency was “inactive”.
In the case of `CC[C@@H](C)[C@H](NC(=O)[C@H](CC1CCCCC1)NC(=O)c1ccno1)C(=O)N1CCC2(CCc3ccccc32)CC1`, the Potency is reported as “inactive”.
For `OCCn1cc(-c2cnc3nnn(Cc4ccc5ncccc5c4)c3n2)cn1`, the Potency was “inactive”.
In the case of `CN1CCN(CCCN2c3ccccc3Sc3ccc(C(F)(F)F)cc32)CC1`, the Potency is reported as “inactive”.
With `Nc1cccc(S(=O)(=O)N2CCCN(S(=O)(=O)c3ccc4c(c3)OCCO4)CC2)c1` the Potency was “inactive”.
For `Cc1cc(-c2ccc(CC(=O)Nc3ccc(-c4cccnc4)cc3)cc2)ccn1`, the Potency was 16.6 µM (active).
In the case of `CNCc1ccc(-c2[nH]c3cc(F)cc4c3c2CCNC4=O)cc1`, the Potency is reported as 5.9 µM (active).
For `CS(=O)(=O)c1cccc(CNc2nc(Nc3ccc4c(c3)CCC(=O)N4)ncc2C(F)(F)F)c1`, the Potency was 5.9 µM (active).
For `O=C(Nc1ccc(F)c(C(F)(F)F)c1)Nc1nnc(-c2ccncc2)s1`, the Potency was “inactive”.
In the case of `COc1cc2c(cc1OC)CN(CCc1ccc(NC(=O)c3cccc4c(=O)c5cccc(OC)c5[nH]c34)cc1)CC2`, the Potency is reported as “inactive”.
With `CCOc1ccn(-c2ccc(F)cc2)c(=O)c1C(=O)Nc1ccc(Oc2ccnc(N)c2Cl)c(F)c1` the Potency was 18.7 µM (active).
For `CC(C[N+](C)(C)C)OC(N)=O` (stereo not given), the Potency was “inactive”.
In the case of `COc1ccc([C@@H]2CC(=O)c3c(O)cc(O[C@@H]4O[C@H](CO[C@@H]5O[C@@H](C)[C@H](O)[C@@H](O)[C@@H]5O)[C@@H](O)[C@H](O)[C@@H]4O)cc3O2)cc1O`, the Potency is reported as “inactive”.
For `CS(=O)(=O)Oc1ccc2c(NC(N)=O)c(C(=O)c3ccc(Cl)cc3Cl)oc2c1`, the Potency was 8.33 µM (active).
In the case of `N=c1nc(N2CCCCC2)cc(N)n1O`, the Potency is reported as “inactive”.
For `CCc1cc(Nc2nccc(-c3c(-c4ccc(OC)c(C(=O)Nc5c(F)cccc5F)c4)nc4ccccn34)n2)c(OC)cc1N1CCC(N2CCN(S(C)(=O)=O)CC2)CC1`, the Potency was 4.69 µM (active).
For `Nc1nc2[nH]cc(CCc3ccc(C(=O)N[C@@H](CCC(=O)O)C(=O)O)cc3)c2c(=O)[nH]1`, the Potency was 0.469 µM (active).
With `O=c1[nH]cnc2[nH]ncc12` the Potency was 23.5 µM (active).
In the case of `Fc1ccc(Cl)cc1-c1nc(Nc2ccncc2)c2nccnc2n1`, the Potency is reported as “inactive”.
With `CC(C)(C)NCC(O)c1ccc(O)c(CO)c1` (stereo not given) the Potency was 0.0526 µM (active).
For `C[C@]1(c2nc3c(C(N)=O)cccc3[nH]2)CCCN1`, the Potency was “inactive”.
In the case of `O=C(C=Cc1ccc(/C=C/C(=O)Nc2ccc(C3=NCCN3)cc2)cc1)Nc1ccc(C2=NCCN2)cc1`, the Potency is reported as “inactive”.
With `C[C@@H]1CN(Cc2ccc(F)cc2)[C@@H](C)CN1C(=O)c1cc2c(C(=O)C(=O)N(C)C)cn(C)c2cc1Cl` the Potency was 9.35 µM (active).
With `O=C(Nc1cccnc1)N1CCC(Cc2cccc(Oc3ccc(C(F)(F)F)cn3)c2)CC1` the Potency was 11.8 µM (active).
For `N[C@@H]1CONC1=O`, the Potency was “inactive”.
With `CC(C=CC1=C(C)CCCC1(C)C)=CC=CC(C)=CC(=O)O` the Potency was 23.5 µM (active).
For `CCOc1cc(N2CCC(O)CC2)ccc1Nc1ncc2c(n1)N(C)c1ccccc1C(=O)N2C`, the Potency was 1.05 µM (active).
In the case of `COCC(=O)NCC=Cc1ccc2ncnc(Nc3ccc(Oc4ccc(C)nc4)c(C)c3)c2c1`, the Potency is reported as 11.8 µM (active).
For `CC(C)C[C@H](NC(=O)[C@@H](O)[C@H](N)Cc1ccccc1)C(=O)O`, the Potency was “inactive”.
With `OCCC#Cc1nc(-c2ccc(F)cc2)c(-c2ccncc2)n1CCCc1ccccc1` the Potency was 16.6 µM (active).
With `Cc1oncc1C(=O)Nc1ccc(C(F)(F)F)cc1` the Potency was “inactive”.
With `CCCS(=O)(=O)Nc1ccc(F)c(C(=O)c2c[nH]c3ncc(Cl)cc23)c1F` the Potency was 18.7 µM (active).
